FEN1 inhibitor: human FEN1 inhibition. Recombinant FEN1 flap cleavage, fluorescence, 15 min. 0.35% of 390,000 active. Potency, µM (doses to about 114 µM), for the others: at the top dose activity change, negative = inhibition, most hits filed as inhibitors; also: % is scaled to controls: 0 for no effect and ±100 for the full control effect; nearly all actives have a fitted effect of over 65% in size
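Quantitative HTS format: each compound was titrated, incubated with 10 nM nuclease for 15 min at room temperature, then challenged with flap substrate at 50 nM final. Signal change over 15 min gave concentration–effect curves.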
POLK inh: inhibitors of human DNA polymerase kappa; Q9UBT6; purified Pol kappa, fluorescent DNA synthesis assay, 10 min; Potency, µM (top dose mostly 107 µM), inactives show at the highest dose activity, negative = inhibition, usual class: inhibitors; 0.53% of 400,000 active; AID 588579; also: % is scaled to controls: 0 for no effect and ±100 for the full control effect
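10 nM Pol kappa was preincubated with compounds for 15 min at room temperature. Reaction started with 50 nM (final) substrate. Fluorescence read kinetically at 0 and 10 min.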
Pol eta inh: blocks human DNA polymerase eta activity. Q9Y253. recombinant Pol eta, fluorescent DNA replication assay. Potency, µM (series often up to 114 µM), without a hit: top-dose activity change, negative = inhibition, most hits filed as inhibitors. 1.2% of 390,000 active. AID 588591; also: % is scaled to controls: 0 for no effect and ±100 for the full control effect
Target sequence (Q9Y253 whole entry, looked up): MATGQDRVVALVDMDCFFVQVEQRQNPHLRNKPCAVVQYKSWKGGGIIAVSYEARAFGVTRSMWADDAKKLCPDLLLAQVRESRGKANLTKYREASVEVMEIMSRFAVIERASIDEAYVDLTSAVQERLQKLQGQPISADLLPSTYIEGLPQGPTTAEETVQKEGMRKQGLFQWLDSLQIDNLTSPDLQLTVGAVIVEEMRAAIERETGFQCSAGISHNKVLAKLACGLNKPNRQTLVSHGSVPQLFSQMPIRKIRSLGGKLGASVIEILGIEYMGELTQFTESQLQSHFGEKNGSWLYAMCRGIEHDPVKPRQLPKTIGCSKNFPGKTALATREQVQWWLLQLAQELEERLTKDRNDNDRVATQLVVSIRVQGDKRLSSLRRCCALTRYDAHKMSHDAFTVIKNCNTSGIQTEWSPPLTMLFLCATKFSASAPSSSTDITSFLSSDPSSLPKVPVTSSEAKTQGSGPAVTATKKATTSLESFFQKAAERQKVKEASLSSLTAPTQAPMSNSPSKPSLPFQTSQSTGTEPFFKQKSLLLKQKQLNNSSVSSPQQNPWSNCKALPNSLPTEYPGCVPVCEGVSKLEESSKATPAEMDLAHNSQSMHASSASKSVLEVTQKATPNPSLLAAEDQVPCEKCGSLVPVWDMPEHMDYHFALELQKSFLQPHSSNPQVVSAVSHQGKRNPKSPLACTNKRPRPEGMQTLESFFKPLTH
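Fluorescent replication assay: 50 nM final substrate added after a 15 min room-temperature compound preincubation with 10 nM enzyme. Signal taken at 0 min and again at 10 min.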
Pol iota inh: DNA polymerase iota (human) inhibition; Q9UNA4; Pol iota fluorescent replication assay, 10 min; Potency, µM (doses to about 115 µM), inactives show at the highest dose activity, negative = inhibition, actives largely listed as inhibitors; 1% of 390,000 active; AID 588590
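Fluorescent replication assay read twice, at 0 min and 10 min after adding 50 nM (final) substrate. Enzyme (10 nM) and compounds were first incubated 15 min at room temperature; enzyme-free buffer wells were negative controls.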
Pol beta inh: blocks human DNA polymerase beta activity. P06746. Pol beta primer extension/strand displacement, fluorescence kinetic. Potency, µM (highest dose often 114 µM), without a hit: at the highest dose activity change, negative = inhibition, usual class: inhibitors. 1.3% of 340,000 active. AID 485314; also: % is scaled to controls: 0 for no effect and ±100 for the full control effect
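Kinetic readout of DNA synthesis with strand displacement by Pol beta. Compound and 10 nM enzyme sit 15 min at room temperature; 50 nM substrate starts the reaction, read immediately and at 10 min.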
WRN helicase inh: WRN helicase (human) inhibition; Potency, µM (highest dose often 114 µM), for inactives: at the top dose activity change, negative = inhibition, most hits filed as inhibitors; 0.46% of 360,000 active; Q14191; WRN helicase unwinding, fluorescent forked duplex, kinetic; also: % is scaled to controls: 0 for no effect and ±100 for the full control effect; nearly all actives have a fitted effect of over 55% in size
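Primary qHTS, 1536-well format. 20 nM WRN + compound, 15 min RT; start with 100 nM forked fluorophore/quencher duplex, 2 mM ATP (final); kinetic read ex 525/em 598 nm.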
Starred values were filed as active, the others as inactive; ? = inconclusive; · = no result shown; ! = not active in a repeat; [ ] = remark or other dose. In the library only some 2.4% were active in any assay of this set; here they are far more common. Calls follow the shape of the dose curve; as a rule, active = well fitted curve in the direction sought with a large enough effect; inconclusive = small, poorly fitted or top-dose-only effect, or another doubt; inactive = no such curve, though single readings can be large; an effect the other way counts as inactive or inconclusive. Potency is read from the fitted curve at half-maximal effect.

SMILES	FEN1 inhibitor	POLK inh	Pol eta inh	Pol iota inh	Pol beta inh	WRN helicase inh
COc1cc(/C=C2\SC(=S)N(c3cccnc3)C2=O)ccc1O	-25.0%	?	4.0%	?	?	?
Cn1c(SCC(=O)NCc2ccco2)nc2ccccc2c1=O	-7.4%	-9.9%	-1.7%	26.1%	38.9%	1.3%
COc1ccc(-c2noc(-c3nnn(-c4ccc(C)cc4C)c3C)n2)cc1	19.3%	-2.1%	1.4%	-13.1%	-1.9%	·
CCc1cc2cc3c(cc2nc1SCC(=O)Nc1c[nH]c(=O)[nH]c1=O)OCO3	1.8%	0.6%	-5.2%	-11.9%	-15.0%	7.9%
Cc1ccc(S(=O)(=O)NCC(c2ccc(N(C)C)cc2)N2CCc3ccccc32)cc1 (centres undefined)	9.0%	-0.4%[60.1 µM]	-19.1%	?	-23.6%	·
COc1ccc(S(=O)(=O)Cc2ccc(C(=O)N3CCN(Cc4ccccc4)CC3)o2)cc1	-4.8%	0.1%	-15.6%	18.3%	-20.2%	0.8%
Cc1ccccc1-n1c(SC/C(O)=C(\C#N)c2nc3ccccc3[nH]2)nnc1-c1ccncc1	-11.0%	-30.7%	?	?	?	-16.2%
N#C/C(=C\c1ccc(O)c(O)c1)C(=O)NCCCc1ccccc1	0.5%	?	15.8µM*!	?	?	?
Cc1noc(C)c1C(=O)N1CCC2(CC1)CN(c1ccccn1)C2	·	-5.5%[60.1 µM]	·	·	·	·
CCOc1ccccc1CN1C(=O)c2ccccc2C1C(=O)NC1CCCCCC1 (centres undefined)	-0.8%	-11.4%	-12.6%	-8.9%	-16.0%	·
CCC1CCCCN1CCCNC(=O)c1ccc2c(c1)N(Cc1cccc(Cl)c1)C(=O)c1ccccc1S2(=O)=O (centres undefined)	-5.1%	-9.7%[60.1 µM]	-5.1%	-4.1%	-22.1%	·
COc1ccc(CNC(=O)c2cc3c(=O)n(C)c4ccccc4c3n2C)c(OC)c1	-7.0%	-9.4%	-19.2%	24.9%	-2.5%	·
CCC(C)n1c(=N)c(C(=O)NCc2ccccc2)cc2c(=O)n3cc(C)ccc3nc21 (centres undefined)	-2.2%	7.0%	-9.4%	21.6%	-9.5%	·
N#CC(=Cc1ccc(O)c(O)c1)C(=O)NCc1ccccc1	-18.9%	-29.2%	·	70.8µM*	·	·
O=C1OC(c2ccco2)=N/C1=C\c1ccc(-c2cccc(C(F)(F)F)c2)o1	12.6%	-28.7%	79.4µM*	1.9%	-0.9%	?
O=C1CCCc2oc3ccc(NS(=O)(=O)c4cccc5cccnc45)cc3c21	-6.8%	-16.0%	89.1µM*	?	-18.2%	-6.6%[11.6 µM]
CC(=O)N1CCc2cc(S(=O)(=O)NC(Cc3ccccc3)C(=O)NCc3ccccc3)ccc21 (centres undefined)	2.0%	1.4%	-9.7%	-5.7%	2.0%	·
COCCNC(=O)C1Nc2ccc(C(F)(F)F)cc2C2C=CCC12 (centres undefined)	-0.7%	-14.3%	-19.9%	?	·	13.0%
Cc1nnc(N2CCC(C(=O)NCCc3ccccc3Cl)CC2)c2nn(-c3ccccc3)c(C)c12	-5.7%	-2.2%	?	-4.2%	-27.3%	·
Cn1c(SCC(=O)NCc2ccco2)nnc1-c1ccc(S(=O)(=O)N2CCOCC2)cc1	3.0%	-24.0%	?	100µM*	?	-27.3%
CCCCCCn1c(=O)[nH]c2nc3cc(N)ccc3nc2c1=O	-1.4%	-15.8%	-22.5%	27.3%	10µM*	-31.8%[57.1 µM]
O=C(/C=C/c1ccco1)Nc1cc(Cl)ccc1C(=O)O	-17.4%	?	10µM*	?	22.4µM*	-35.7%
Cc1ccc(S(=O)(=O)c2cc3c(=O)n4ccccc4nc3n(Cc3ccco3)c2=N)cc1C	-4.8%	-4.5%	-25.2%	?	8.91µM*	-3.6%[57.1 µM]
O=S(=O)(N/N=C\c1ccccc1O)c1ccc(Cl)cc1	25.6%	-4.0%	1.2%	-10.7%	-0.8%	1.0%
COC(=O)c1c(NC(=O)/C=C/C(=O)O)sc(C)c1-c1ccc(C(C)C)cc1	-0.7%	-16.7%	79.4µM*	21.5%	-5.0%	9.5%
SMILES	FEN1 inhibitor	POLK inh	Pol eta inh	Pol iota inh	Pol beta inh	WRN helicase inh
Cc1cc(C)nc(N/N=C/c2ccccc2OCC(=O)O)n1	-6.3%	-10.5%	28.2µM*	9.5%	-7.1%	-2.5%[11.6 µM]
COc1ccc(N2CCN(S(=O)(=O)c3ccc4oc(=O)c5ncn(C)c5c4c3)CC2)cc1	1.9%	3.0%	11.0%	-5.4%	15.4%	·
O=C(Cc1cccs1)N(c1ccccc1)C1C=CS(=O)(=O)C1 (centres undefined)	-0.9%	-11.0%	-7.9%	56.2µM*	?	-1.2%[11.6 µM]
Cc1nnc(NC(=O)CSc2nnc(-c3ccco3)n2C(C)C)s1	4.3%	-4.7%	-7.0%	84.0%	-7.2%	-1.9%
Cc1ccc(NC(=O)CSc2nc(-c3ccco3)nc3cc(=O)[nH]n23)cc1	-14.0%	-25.8%	-8.3%	?	50.1µM*	·
COc1ccc2cc(C(=O)N/N=C/c3cc(OC)c(OC)c(OC)c3)[nH]c2c1	?	-52.7%	?	?	10µM*	-10.7%[11.6 µM]
O=C(NC1CCCC1)c1ccc2nc[nH]c2c1	0.0%	-4.3%	-12.7%	-7.3%	-1.0%	5.9%
CCCN(CCC)c1ccc(C2N=C(N)Nc3nc4ccccc4n32)cc1 (centres undefined)	6.4%	-8.4%	-20.0%	-7.3%	?	·
CC(=O)NC1=NC(=O)/C(=C/c2cc(C)n(-c3ccc(NC(C)=O)cc3)c2C)S1	1.9%	-18.5%	-2.7%	-8.3%	10.3%	-22.1%
N#Cc1c(-c2cccs2)nc(SCc2ccc(Cl)cc2)[nH]c1=O	-23.6%	-4.5%	89.1µM*	?	56.2µM*	?
COc1cc(C(=O)NNC(=O)c2ccc(NC(C)=O)cc2)cc(OC)c1OC	-0.2%	6.3%	-2.9%	16.8%	4.9%	0.8%
COc1ccccc1OCC(=O)Nc1nnc(-c2ccco2)s1	-13.6%	-7.0%	?	?	35.5µM*	-25.3%
Oc1ccccc1/C=N/Nc1nn[nH]n1	12.7%	5.8%	-4.8%	30.6%	-1.6%	6.2%
Cc1cccc(Nc2nn3c(=O)c4cc5c(cc4nc3s2)OCO5)c1	4.1%	-7.7%	-4.7%	-2.4%	3.16µM*	·
COCCNC(=O)c1cc(Sc2nnc(C)s2)nc2ccccc12	·	·	·	·	3.0%	·
O=C1N/C(=C\c2ccc(O)cc2)C(=O)c2ccccc21	-14.5%	-17.4%	25.1µM*	20µM*	2.0%	?
C#CCOCCOCCOCCNc1nc(N2CCN(C(=O)Cn3cc(CCCCN)nn3)CC2)nc(N2CCN(C(=O)Cn3cc(CCCCN)nn3)CC2)n1	-8.2%	?	1.6%	?	39.8µM*	-6.4%[57.1 µM]
COc1ccc(C)cc1NC(=O)Cc1ccc(NC(=O)N2CCCCc3ccccc32)cc1	1.4%	-0.9%	-19.7%	10.6%	5.9%	·
O=C(CNS(=O)(=O)c1ccc(Br)cc1)OCc1cc(=O)n2cc(Br)ccc2n1	·	·	·	·	35.5µM*	·

Compound activity as filed in PubChem.
